# Results from PubChem BioAssay AID504371 (National Center for Advancing Translational Sciences (NCATS), 2011).
# Results filed as inconclusive are left out. Activity calls are given as the source filed them. Calls come from the whole dose curve; as a rule, active = well fitted curve in the direction sought with a large enough effect; inconclusive = small, poorly fitted or top-dose-only effect, or another doubt; inactive = no such curve, though single readings can be large or run the other way.
# Assay: qHTS Assay for Compounds Blocking the Interaction Between CBF-beta and RUNX1 for the Treatment of Acute Myeloid Leukemia: ME-1 cellular proliferation, SAR for Probe
# Settings: ME-1 cell proliferation, ATP luminescence, 48 h
# Text: NIH Chemical Genomics Center [NCGC] NIH Molecular Libraries Probe Production centers Network [MLPCN] MLPCN Grant: X01MH083259-01 Assay Submitter (PI): Paul Liu NCGC Assay Overview: Core Binding Factor (CBF) abnormalities are associated with 20-25% of all acute myeloid leukemias (AML), of which 5-10% are further sub classified as acute myelomonocytic leukemia with eosinophilia, also known as M4Eo in the FAB classification scheme. This subtype of leukemia is usually associated with chromosome 16 inversion (p13:q22). Chromosome 16 inversion results in formation of the fusion oncogene CBFB-MYH11, which encodes the fusion protein CBF-beta-SMMHC. […] It has been hypothesized that the interference of CBF-beta and RUNX1 binding could have therapeutic implications for patients with CBF mediated leukemias. We developed a CBF-beta and RUNX1 binding assay in AlphaScreenTM format and optimized it for high throughput screening to search for inhibitors. The goal of this project is to screen MLPCN's compound collection (MLSMR) for identifying the inhibitors of the interaction between CBF-beta and RUNX1 proteins as research probes. If these probes work well in the animal models, the ultimate goal of this project is to development a new drug treatment for this disease. The present assay assesses compounds ability to slow cellular proliferation in a CBFb dependent cell line, ME-1.
# NCGC Assay protocol: 2uL/well media was dispensed per well into 1536-well white solid-bottom plates using Multidrop Combi dispenser. Subsequently, 23 nL/well compound solutions or DMSO controls were dispensed to the assay plates via a pintool workstation. […] The plates were incubated at 37 °C with 5% CO2 and 95% humidity for 48 hours, and then ATP content was measured following the addition of 4uL/well of ATPlite reagent and a 20 min incubation on a ViewLux plate reader.
row,Compound,Potency
1,CN1C(=O)CN=C(c2ccc[nH]2)c2cc(Cl)ccc21 (tested in a mixture with another compound),27.4 µM (active)
2,CCN(CC)CCN1C(=O)CN=C(c2ccc[nH]2)c2cc(Cl)ccc21,137 µM (active)
3,CCN(CC)CCN1C(=O)CN=C(c2ccccn2)c2cc(Cl)ccc21,109 µM (active)
